This note sets out measurements from article PMC7819943, “Rice protein-binding microarrays: a tool to detect cis-acting elements near promoter regions in rice”.

The full ranking holds about 39,000 sequences; the median of “fluorescence intensity (a.u.)” is about 4,300, and the highest 2% start at about 39,000. What follows is part of a selection rich in the highest values, with near analogues and random picks from the rest.

This experiment has as its target T1, OsSMF1 (Oryza sativa, UniProt Q6ZLB0 1-436).
T1 sequence: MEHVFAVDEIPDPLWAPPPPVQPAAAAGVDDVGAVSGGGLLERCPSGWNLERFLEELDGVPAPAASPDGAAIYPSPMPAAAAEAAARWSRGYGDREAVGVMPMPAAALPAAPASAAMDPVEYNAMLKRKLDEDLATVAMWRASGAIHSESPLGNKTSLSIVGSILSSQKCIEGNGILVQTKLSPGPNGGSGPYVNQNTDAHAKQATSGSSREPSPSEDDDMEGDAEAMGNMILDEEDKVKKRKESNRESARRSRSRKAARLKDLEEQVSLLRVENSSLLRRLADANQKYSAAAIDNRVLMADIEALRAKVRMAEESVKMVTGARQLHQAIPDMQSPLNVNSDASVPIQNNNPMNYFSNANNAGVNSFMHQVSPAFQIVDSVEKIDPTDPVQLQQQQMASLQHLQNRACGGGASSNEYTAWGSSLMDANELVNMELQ
Description: protein-binding microarray (RPBM); PBS, 2% BSA, 51.3 ng/ul salmon testes DNA, 50 uM zinc acetate, 200 nM TF, 25 C, 1 h; high values mean tight binding. The following applies: protein: recombinant; tags: N-terminal polyhistidine and DsRed monomer fusion (pET32a); chain copies: 2; label: CyDye5-dUTP incorporated in the synthesized complementary strand; 3' TTTTT single-stranded linker to array surface; dsDNA, one strand shown. The gist of the method:
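Transcription factors, each fused N-terminally to a polyhistidine tag and DsRed, were expressed in E. coli BL21-CodonPlus and purified on Ni–NTA. A custom Agilent array was made double-stranded by primer extension with Cy5-dUTP and blocked with 2% BSA. It was incubated with 200 nM protein in PBS, 2% BSA, salmon testes DNA and 50 µM zinc acetate at 25 °C for 1 h, then washed. The binding signal is per-feature fluorescence intensity (arbitrary units) read on an Axon 4000B scanner.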
For “TCAACCGTATCTGACGCCTGCATTTCCTCTACCAGCCAAGCGGAGTCACCTAGTGCAG”, the binding signal is 4010 fluorescence intensity (a.u.). Take “ACAAACTTTGTATACGTGTATAAAATATTGATATATGTACCGGAGTCACCTAGTGCAG”: the binding signal was 4410 fluorescence intensity (a.u.). “GGACACCCGCTCCGCGTCGCGCGCACGCTAGAAGAACTCCCGGAGTCACCTAGTGCAG”: the binding signal is 3140 fluorescence intensity (a.u.). On to “GGGCTCCATAATAGAGTGCCACACTAGCATGTTACGATATCGGAGTCACCTAGTGCAG”, for which the binding signal is 3510 fluorescence intensity (a.u.). The same measure for “TTATCTCCAATTTAAGCAACCAGAGGAATATATATGCTTGCGGAGTCACCTAGTGCAG”: 53500 fluorescence intensity (a.u.). For the sequence “CTATATATGTGACGCTGACGTTCCTCATCTCCCAAGCTGCCGGAGTCACCTAGTGCAG”, the binding signal was 7040 fluorescence intensity (a.u.). For the sequence “CATCCTAACGGATTATTCTCTCAACCCCACGAACCATTCACGGAGTCACCTAGTGCAG”, the binding signal is 19200 fluorescence intensity (a.u.). The same measure for “GGTAATAGTGTCAACATATTGCATTAAGATGATTGCAGTGCGGAGTCACCTAGTGCAG”: 24300 fluorescence intensity (a.u.). With “TTAATACGTATGAATATATAAAGTTTATATATGCATGTACCGGAGTCACCTAGTGCAG”, the binding signal is 63000 fluorescence intensity (a.u.).

Turning to “GTTGCCTTCGTGTCCAGTGGATAGATAAGGATAGGATTTTCGGAGTCACCTAGTGCAG”, the binding signal was 65500 fluorescence intensity (a.u.). As for “GGCGGTGCTGGTGGAGGCGGTGGTCTCGGAGGTGGAGCAGCGGAGTCACCTAGTGCAG”, the binding signal was 46000 fluorescence intensity (a.u.). Turning to “ACAGCAAACAAACGTAACACCTTAACACGTCATGCAGTTTCGGAGTCACCTAGTGCAG”, the binding signal is 15100 fluorescence intensity (a.u.). Regarding “GGGTGAGTGTGTGTTGTGCGTTGTGAGTGTGTATGTGTTTCGGAGTCACCTAGTGCAG”, the binding signal is 3730 fluorescence intensity (a.u.). The result for “TGACAGCCACAAGTATGATGTGATAAAGTGTGGCTATAAACGGAGTCACCTAGTGCAG” reads 65500 fluorescence intensity (a.u.); that for “GCTATATTAAACATTTGCTAATGACAAATTAATTAGCTTACGGAGTCACCTAGTGCAG”, 14700 fluorescence intensity (a.u.); that for “TGGGATGATCAAATGACTGCCACACTGTCATGTTCCTCTGCGGAGTCACCTAGTGCAG”, 3610 fluorescence intensity (a.u.).

“GTCCAGATTCGTTGTACTAGAATATGTCAGATCCAGTCCTCGGAGTCACCTAGTGCAG”: the binding signal is 3410 fluorescence intensity (a.u.). On to “TCAATAGAAAATAAACTGATTCATGTTAAAACCTTCACACCGGAGTCACCTAGTGCAG”, for which the binding signal was 46600 fluorescence intensity (a.u.).

Consider “GAGCAGTAATGCGTGTGCGGCGATTGGCACGTGCATGGTGCGGAGTCACCTAGTGCAG”, for which the binding signal was 3780 fluorescence intensity (a.u.).

For “TTCAAATGCCACCTAAGCGCCACGTCAACCCCATAGACTGCGGAGTCACCTAGTGCAG”, the binding signal was 39500 fluorescence intensity (a.u.). The result for “AAATCCTTGTCTTCCCACGCTGACGCTGCTGTGTCCAGGTCGGAGTCACCTAGTGCAG” reads 4530 fluorescence intensity (a.u.); that for “TTTGATGGTGGTTTTGGCTGACGTGGCACCTACATGGCATCGGAGTCACCTAGTGCAG”, 42900 fluorescence intensity (a.u.); that for “AACGTGCCACTTTACCTGACGTGATGAAACAATATTATCACGGAGTCACCTAGTGCAG”, 3320 fluorescence intensity (a.u.). The same measure for “TCCCTTGACGGTTTTGGCTGACGTGGCGCCTAGGTGGCTACGGAGTCACCTAGTGCAG”: 30000 fluorescence intensity (a.u.). With “CCTCCTCGCTGCCCAGCCACCGCCGCCCTCCCGTCCCGCGCGGAGTCACCTAGTGCAG”, the binding signal is 3490 fluorescence intensity (a.u.). The same measure for “TAAACTTCGGTGGCATGTCATCATCTTCAAACTCATCTTTCGGAGTCACCTAGTGCAG”: 4670 fluorescence intensity (a.u.). On to “GACATGAATTTTCCATCATATATTCATGCGGTTCATTATGCGGAGTCACCTAGTGCAG”, for which the binding signal is 4430 fluorescence intensity (a.u.).

In the case of “AAGTTATAACCCACTACATACAAAGATACCACGTCATCATCGGAGTCACCTAGTGCAG”, the binding signal was 15900 fluorescence intensity (a.u.). Consider “TCTGACGGGCGATGACGACGACGACGGTGCAAAAGCCTGACGGAGTCACCTAGTGCAG”, for which the binding signal was 3310 fluorescence intensity (a.u.).

For the sequence “ACACGTGGGACCCACGTGGGTCCCATGCTGACTCAGCTGCCGGAGTCACCTAGTGCAG”, the binding signal was 28100 fluorescence intensity (a.u.). For the sequence “TTTTGACCCGGTTTTAGCCTACGTGACGGCTAAGTCAGCGCGGAGTCACCTAGTGCAG”, the binding signal was 4480 fluorescence intensity (a.u.). Regarding “GTTTGCGAGGAATAGCGGGAACGATCCGCGCCACCACGAACGGAGTCACCTAGTGCAG”, the binding signal was 18000 fluorescence intensity (a.u.). The result for “CTAATATATTGACGTGTAATTCTTTTGTGTGTTTGTGAAACGGAGTCACCTAGTGCAG” reads 6530 fluorescence intensity (a.u.). As for “AGGACGAGACCCCATCCAACCACCCCAGCCACGTCAGCAACGGAGTCACCTAGTGCAG”, the binding signal was 34000 fluorescence intensity (a.u.). Consider “GCCAGGTGGGCTGGCGCTGAGTGTCCCACGGTCAGCGCCACGGAGTCACCTAGTGCAG”, for which the binding signal is 4010 fluorescence intensity (a.u.).

For the sequence “CACGCCAACGCCCAAGCCCACCAACCCAAGTTGAGTCGTGCGGAGTCACCTAGTGCAG”, the binding signal was 3360 fluorescence intensity (a.u.).

“AAAATATATTACTACCTCCGTTTCATATTATAAGACTTTCCGGAGTCACCTAGTGCAG”: the binding signal is 65400 fluorescence intensity (a.u.). In the case of “TTAGTGCATGCTGCTAACTAAATACACGTAGCTTGTTGATCGGAGTCACCTAGTGCAG”, the binding signal was 3310 fluorescence intensity (a.u.).

Take “TTCCCCTTCCGCGACTGCGAGCTTCTCCGCCGCCGCCGCCCGGAGTCACCTAGTGCAG”: the binding signal is 3160 fluorescence intensity (a.u.). Turning to “TGTGACCGGTTTTGATTAGTTAAGGGACGCCGGGTATCTGCGGAGTCACCTAGTGCAG”, the binding signal was 31600 fluorescence intensity (a.u.). Turning to “CCCTAGCCCTCGCCCTGGTCCGTCCGGCGTGGCGCGCGCTCGGAGTCACCTAGTGCAG”, the binding signal was 5150 fluorescence intensity (a.u.).

With “CAAACAATATTCTTTTGTGACTAGATCAAGCCGTAGTGTTCGGAGTCACCTAGTGCAG”, the binding signal is 3650 fluorescence intensity (a.u.).
